From PubChem BioAssay AID1159580 (chemical genetic matrix, 2015)
“And” between values parts separate entries of the source, which are not always exact repeats. Equal entries are not always repeated. Screen size: about 5,500 compounds; about 2,000 (36%) were called active. Inconclusive results (about 18%) are left out. Rule as the data show it: active = normalized growth mostly below about 0.91 (no sharp cut-off); inconclusive = no clear call, values can overlap the other calls; inactive = mostly above about 0.92. This is one part of the list.

Test: chemical genetic growth profiling, strain panel (AID 1159580);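 also: tested at 20 µM; growth read once vehicle control cultures reached saturation at 30 °C; 1 = growth at the plate median or of vehicle wells; lower values mean less growth of the strain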
Conditions: S. cerevisiae deletion strains, growth OD

Measured: normalized growth

COc1ccc(C2Sc3ccccc3N(CCN(C)C)C(=O)C2OC(C)=O)cc1 (stereo not given)
inactive: locus YAL013W, strain DEP1, active compounds read low 1 | locus YAL021C, strain ccr4, active compounds read low 0.985 | locus YAL026C, strain drs2, active compounds read low 0.969 | locus YAL030W, strain snc1, active compounds read low 0.986 | locus YBL061C, strain skt5, active compounds read low 0.987 | locus YBR009C, strain hhf1, active compounds read low 1.01 | locus YBR021W, strain FUR4, active compounds read low 1.04 | locus YBR023C, strain chs3, active compounds read low 0.988 | locus YBR171W, strain sec66, active compounds read low 0.966 | locus YBR229C, strain ROT2, active compounds read low 1.01 | locus YBR231C, strain swc5, active compounds read low 0.919 | locus YBR279W, strain paf1, active compounds read low 0.977 | locus YCL011C, strain gbp2, active compounds read low 0.971 | locus YCL016C, strain dcc1, active compounds read low 0.999 | locus YCL029C, strain bik1, active compounds read low 1.03 | locus YCL069W, strain vba3, active compounds read low 0.975 | locus YCR088W, strain abp1, active compounds read low 0.979 | locus YDL005C, strain med2, active compounds read low 0.953 | locus YDL035C, strain GPR1, active compounds read low 1.02 | locus YDL040C, strain nat1, active compounds read low 0.975 | locus YDL074C, strain BRE1, active compounds read low 1.04 | locus YDL101C, strain DUN1, active compounds read low 1.01 | locus YDL134C, strain PPH21, active compounds read low 1.01 | locus YDL185W, strain tfp1, active compounds read low 1.04 | locus YDL192W, strain arf1, active compounds read low 1.04 | locus YDR001C, strain nth1, active compounds read low 0.949 | locus YDR069C, strain doa4, active compounds read low 0.963 | locus YDR101C, strain arx1, active compounds read low 1.03 | locus YDR137W, strain rgp1, active compounds read low 1.01 | locus YDR150W, strain NUM1, active compounds read low 1.01 | locus YDR159W, strain sac3, active compounds read low 0.981 | locus YDR162C, strain NBP2, active compounds read low 1.01 | locus YDR195W, strain ref2 0.923 | locus YDR297W, strain sur2, active compounds read low 0.989 | locus YDR318W, strain mcm21, active compounds read low 1.03 | locus YDR334W, strain swr1, active compounds read low 0.917 | locus YDR335W, strain msn5, active compounds read low 0.943 | locus YDR388W, active compounds read low 1.03 | locus YDR392W, strain spt3, active compounds read low 1.02 | locus YDR502C, strain sam2, active compounds read low 1.03 | locus YEL003W, strain gim4, active compounds read low 0.978 | locus YEL037C, strain rad23, active compounds read low 0.97 | locus YEL061C, strain CIN8 (second series), active compounds read low 0.943 | locus YEL061C, strain CIN8, active compounds read low 1.01 | locus YER015W, strain faa2, active compounds read low 0.962 | locus YER016W, strain bim1, active compounds read low 0.993 | locus YER110C, active compounds read low 1.05 | locus YER111C, strain swi4, active compounds read low 0.953 | locus YER155C, strain BEM2 (second series), active compounds read low 0.986 | locus YER155C, strain BEM2, active compounds read low 1.01 | locus YER167W, strain BCK2, active compounds read low 1.03 | locus YFR010W, strain ubp6, active compounds read low 0.938 | locus YGL078C, strain dbp3, active compounds read low 1.03 | locus YGL086W, strain mad1, active compounds read low 1.02 | locus YGL167C, strain pmr1, active compounds read low 1.01 | locus YGL173C, strain kem1, active compounds read low 1.01 | locus YGL227W, strain vid30, active compounds read low 0.984 | locus YGL240W, strain doc1, active compounds read low 0.983 | locus YGL248W, strain PDE1, active compounds read low 1.01 | locus YGL253W, strain hxk2, active compounds read low 0.959 | locus YGR078C, strain PAC10, active compounds read low 1.01 | locus YGR135W, strain pre9, active compounds read low 1.02 | locus YGR229C, strain SMI1, active compounds read low 1.05 | locus YGR252W, strain gcn5, active compounds read low 1.06 | locus YHR013C, strain ard1, active compounds read low 0.979 | locus YHR027C, strain rpn1, active compounds read low 0.977 | locus YHR030C, strain SLT2, active compounds read low 1.01 and 1.04 | locus YHR079C, strain IRE1 (second series), active compounds read low 1.03 | locus YHR079C, strain IRE1, active compounds read low 1.01 | locus YHR094C, strain hxt1, active compounds read low 1.03 | locus YHR129C, strain ARP1, active compounds read low 1.01 | locus YHR142W, strain chs7, active compounds read low 0.972 | locus YHR200W, strain rpn10, active compounds read low 1.04 | locus YIL066C, strain RNR3, active compounds read low 1.01 | locus YIL073C, strain SPO22, active compounds read low 1.12 | locus YIL125W, strain kgd1, active compounds read low 1.03 | locus YIR030C, strain dcg1, active compounds read low 1.04 | locus YJL092W, strain hpr5, active compounds read low 0.99 | locus YJL095W, strain BCK1 (second series), active compounds read low 0.973 | locus YJL095W, strain BCK1, active compounds read low 1.03 and 1.01 | locus YJL115W, strain asf1, active compounds read low 0.949 | locus YJL129C, strain trk1, active compounds read low 0.925 | locus YJL134W, strain LCB3, active compounds read low 1 | locus YJL154C, strain vps35, active compounds read low 0.982 | locus YJL164C, strain tpk1, active compounds read low 0.996 | locus YJL166W, strain qcr8, active compounds read low 0.986 | locus YJL168C, strain set2, active compounds read low 1.04 | locus YJL187C, strain SWE1 (second series), active compounds read low 1.01 | locus YJR066W, strain TOR1, active compounds read low 0.942 | locus YJR075W, strain HOC1, active compounds read low 1.02
